# Measured values: PubChem BioAssay AID652054 (National Center for Advancing Translational Sciences (NCATS), 2013)
# Among all 360,000 compounds or so, about 9,100 (2.5%) were called active. Not shown: some 4% with an inconclusive outcome. Many of the other results were omitted from the sample, so actives are more common in it than they were. A number with no mark means an inactive call. Rule as the data show it: active = max response below about -50%; inconclusive = no clear call, values can overlap the other calls; inactive = above that.
# Biological target: D(3) dopamine receptor (Homo sapiens) (UniProt P35462)
# Test: qHTS of D3 Dopamine Receptor Antagonist: qHTS
# Conditions: D3R cells, DiscoveRx beta-arrestin luminescence, antagonist mode; hits give low values
# Outline: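 Cells expressing the human receptor were seeded at 1500 cells/well, incubated overnight at 37 degrees C in 5% CO2, then exposed to library compounds with dopamine controls for 90 minutes at 37 degrees C before luminescent detection.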
# % is scaled to controls: 0 for no effect and ±100 for the full control effect.
# D(3) dopamine receptor (Homo sapiens), sequence (P35462 whole entry, looked up): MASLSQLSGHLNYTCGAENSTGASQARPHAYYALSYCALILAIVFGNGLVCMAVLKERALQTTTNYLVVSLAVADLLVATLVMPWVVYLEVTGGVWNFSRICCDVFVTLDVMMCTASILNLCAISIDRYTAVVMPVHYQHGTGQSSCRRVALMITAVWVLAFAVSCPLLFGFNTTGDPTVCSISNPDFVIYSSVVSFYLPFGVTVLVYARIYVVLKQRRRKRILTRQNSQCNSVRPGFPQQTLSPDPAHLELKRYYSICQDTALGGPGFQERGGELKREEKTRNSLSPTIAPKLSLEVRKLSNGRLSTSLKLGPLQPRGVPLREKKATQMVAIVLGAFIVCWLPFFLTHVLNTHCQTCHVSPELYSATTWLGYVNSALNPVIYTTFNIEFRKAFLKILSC
row,SMILES,"max response, negative = inhibition"
1,C[C@H]1CN([C@@H](C)CO)C(=O)c2cc(-c3cccc(F)c3)cnc2O[C@@H]1CN(C)S(C)(=O)=O,17.3%
2,COC(=O)C[C@H]1C=C[C@H](NC(=O)c2ccc(F)cc2)[C@@H](CO)O1,0%
3,C[C@H]1Cn2cnc(C(=O)N[C@H](C)c3ccccc3)c2C(=O)N1,-3.02%
4,O=[N+]([O-])c1ccc(N2CCN(CC(O)COc3ccccc3)CC2)cc1 (centres undefined),-27.1%
5,CCN1C(=O)[C@H]2[C@@H](c3ccc(C(F)(F)F)cc3)N[C@]3(CCCN(Cc4ccc(Br)cc4)C3=O)[C@H]2C1=O,2.39%
6,CN(Cc1nc2ccccc2s1)C(=O)c1ccc(F)cc1,-18.6%
7,CN(C)CCOC(=O)C(c1ccccc1)C1(O)CCCC1 (centres undefined),-12.5%
8,N#Cc1ccc(CSc2nnc(-c3ccccn3)n2-c2ccc(Cl)cc2)cc1,-15.7%
9,CNc1cc(-c2c(OC)cccc2OC)ncn1,-17.3%
10,O=C1NC[C@H](CCCCN2CCN(CCc3ccccc3)C(=O)C2=O)N(CC2CCCCC2)C1=O,2.55%
11,CC(C)CNC(=O)COC(=O)/C=C/c1ccccc1[N+](=O)[O-],-8.96%
12,COc1ccc(Cl)cc1-c1cc(C(=O)Nc2cc(OC)c(OC)c(OC)c2)[nH]n1,106%
13,Cc1cccc(C)c1NC(=O)CCCSc1nnc(-c2ccco2)n1-c1ccccc1,-8.78%
14,CC1(C(=O)NCc2ccccc2)CSCC(=O)N1CCCn1ccnc1 (centres undefined),11.4%
15,O=C(/C(=C/c1cccc(Cl)c1)c1nc2ccccc2[nH]1)c1ccccc1,-87.4% (active)
16,COc1nc(NC2CCCCC2)nc(N2CCCCCC2)n1,-62.8% (active)
17,Brc1ccc2nc(-c3ccccc3)c(Cc3ccccc3)n2c1,23.1%
18,CC(Nc1nc(N2CCCC2)nc2ccccc12)c1ccccc1 (centres undefined),-74.8% (active)
19,O=C1c2ccccc2C(=O)c2c1cccc2N1CCN(Cc2ccccc2)CC1,-83% (active)
20,O=[N+]([O-])c1ccc(N2CCNCC2)cc1NCc1cccnc1,1.82%
21,CCn1c(SCC(=O)NCC2CCCO2)nc2ccccc21 (centres undefined),1.46%

row,SMILES,"max response, negative = inhibition"
1,O=C(Cn1cc(-c2nnnn2-c2ccc(Cl)cc2)c(=O)c2ccccc21)c1ccccc1,36.4%
2,CCN1C(=S)N[C@@H](CCc2ccccc2)[C@H](C(=O)OC)[C@H]1C,-63% (active)
3,COc1ccc(CCNC(=O)c2cc3sccc3n2C)cc1OC,-72% (active)
4,C=CCN(CC=C)CCOc1ccccc1[N+](=O)[O-],-52.4% (active)
5,CC1CCN(c2ccc([N+](=O)[O-])c(SCCO)c2)CC1,-51.8% (active)
6,CCOC(=O)c1cnn2c(SC)ncnc12,-12.7%
7,Cc1ccc(CN2CCN(c3ncccn3)CC2)c(C)c1,-14.2%
8,Cc1ccn2cc(C(=O)NC3CCN(Cc4ccccc4)CC3)nc2c1,-65.2% (active)
9,CC(=NNC(=S)N1CCCCCC1)c1ccccn1,18.7%
10,O=C(CNC(=O)c1ccc2ccccc2c1)Nc1ncccc1O,8.18%
11,CC1(C(=O)NCc2ccco2)Cc2c(-c3ccc4c(c3)OCO4)ccnc2O1 (centres undefined),5.33%
12,COc1cc(-c2nnc(NC(=O)CS(=O)(=O)c3ccc(Cl)cc3)o2)cc(OC)c1OC,-6.21%
13,Cc1nnc(SCC(=O)N/N=C/c2cn(-c3ccccc3)nc2-c2ccc(F)cc2)n1-c1ccccc1,-52.1% (active)
14,Cc1nc2c(OCc3ccc(Cl)cc3)cccn2c1N(C)Cc1cccs1,-0.327%
15,CC1CCN(c2ccc([N+](=O)[O-])cc2C(N)=O)CC1,10.9%
16,Cc1ccc(CC2(C)C(=O)Nc3ccc(OC(F)(F)F)cc32)cc1 (centres undefined),0.0703%
17,O=S1(=O)C[C@@H](N2CCN(CCO)CC2)[C@H](COCc2ccccc2)N1,1.72%
18,CCNC(=O)c1cc2c(c(-c3cccc(-c4cncnc4)c3)n1)[C@H](CCO)N(C(C)=O)C2,-53.7% (active)
19,OCCC1CN(Cc2cnc(-c3ccccc3)s2)CCN1CCc1ccccc1 (centres undefined),-27.8%
20,COC(=O)c1ccc(Oc2nc(Nc3ccc(F)cc3)nc(N3CCCC3)n2)cc1,-22.6%
21,CCc1cccc(C)c1NC(=O)COC(=O)CC1CCCC1,-10.7%

row,SMILES,"max response, negative = inhibition"
1,N#Cc1cccc(NC(=O)CN2CCCCCC2)c1,-64.8% (active)
2,Clc1cccc(Cc2c(-c3cccc(Cl)c3)nc3ccc(Cl)cn23)c1,33.1%
3,CCOC(=O)N1C(=O)C[C@](Sc2ccc(C)cc2)(C(=O)OC)[C@H]1c1ccccc1,28.6%
4,CN(CCO)C(=O)c1nc[nH]c1C(=O)N(C)Cc1ccccc1,-16.2%
5,CC1(C(=O)O)CCN1C(=O)/C=C/c1ccccc1 (centres undefined),0%
6,CCCC(=O)N1CCC1(C)C(=O)NCc1ccc(SC)cc1 (centres undefined),-2.93%
7,Cc1cc(=O)oc2c(C)c(OC(C)C(=O)NC3CCN(Cc4ccccc4)CC3)ccc12 (centres undefined),4.52%
8,Cc1c(C(=O)NCC(c2ccco2)N2CCCC2)oc2ccc(Cl)cc12 (centres undefined),-65.1% (active)
9,CCNC(=O)C1(C)CCCN(C(=O)c2c(C)noc2C)C1 (centres undefined),0%
10,Cn1cnnc1Sc1ccc(S(C)(=O)=O)cc1[N+](=O)[O-],-78.8% (active)
11,O=C(NCc1nnc(SCC(=O)N2CCCCCC2)o1)c1ccc(F)cc1,-15.6%
12,CC(=O)N/C(=C\c1ccc(F)cc1)C(=O)NC(Cc1ccccc1)C(=O)O (centres undefined),3.22%
13,COc1ccc(NC(=O)C2Cc3c(-c4cccc(NC(C)=O)c4)ccnc3O2)cc1OC (centres undefined),0%
14,CC(OC(=O)c1cccc(S(=O)(=O)N2CCOCC2)c1)C(=O)NCC1CCCCC1 (centres undefined),-12.6%
15,COc1ccccc1NC(=O)[C@H](COCc1ccccc1)NC(=O)OC(C)(C)C,13.5%
16,NC(=O)c1ccc(NC(=O)COC(=O)c2ccc([N+](=O)[O-])cc2)cc1,-15.1%
17,CCOc1ccc(NS(=O)(=O)c2ccc(C(=O)NCC3CCCO3)cc2)cc1 (centres undefined),-69.2% (active)
18,CCC1OC(C2CC2)CC2=C1C(=O)OC(C)(C)O2 (centres undefined),14.7%
19,CCCCCCNS(=O)(=O)c1ccccc1Br,0%
20,CCC(C(=O)NC(C)(C)C)n1c(-c2ccccc2)nc2ccccc21 (centres undefined),0.73%
21,CCOC(=O)C=Cc1ccc(C(=O)OCC)[nH]1,20.2%

row,SMILES,"max response, negative = inhibition"
1,Cc1cc(C)n2c(Nc3c(C)cccc3C)c(CCc3ccccc3)nc2n1,18.8%
2,COc1cc(/C=N/n2c(C)n[nH]c2=S)ccc1OCc1ccccc1,4.09%
3,CCOC1=C2[C@H]([C@H]3C(=O)N(c4ccccc4)C(=O)[C@H]3C1)[C@@H](c1ccccc1)N(S(=O)(=O)c1ccc(C)cc1)[C@H]2c1ccccc1,0.0406%
4,S=C(NN=Cc1ccccn1)Nc1ccccn1,-27%
5,O=C(C[C@H]1CC[C@H]2[C@@H](COC[C@H](O)CN2C(=O)c2ccccn2)O1)N1CCN(c2ccccc2)CC1,-25.4%
6,CCN(c1ccccc1)S(=O)(=O)c1cc(C(=O)NCc2ccccn2)ccc1C,4.76%
7,COc1ccc(CS(=O)/C(Cl)=C(/Cl)C(=O)Nc2ccc(OC)nc2)cc1 (centres undefined),-91.9% (active)
8,CC1=C(C(=O)N2CCOCC2)CC(CC(=O)NCC2CCCCC2)C(=O)N1Cc1ccc(F)cc1 (centres undefined),-11.1%
9,COc1cccc(-c2cnc(C(O)c3ccccc3OC)[nH]2)c1 (centres undefined),0%
10,O=C(N[C@H]1CC[C@H](CC(=O)N2CCCCC2)O[C@@H]1CO)c1cccc(F)c1,1.98%
11,COc1ccc(OC)c(NC(=O)C2CCCN2S(=O)(=O)c2ccc3c(c2)CC(C)N3C(C)=O)c1 (centres undefined),-11.1%
12,Cc1ccc(-c2cc(C(=O)NC3CCN(Cc4ccccc4)CC3)c3ccccc3n2)cc1,-13.4%
13,CCOC(=O)c1sc(NC(=O)c2cc(S(=O)(=O)N3CCOCC3)ccc2C)nc1C,-55.1% (active)
14,CCOC(=O)C1CCCN(C(=O)/C=C/c2ccc(OC)cc2)C1 (centres undefined),-24.9%
15,Cc1cccc(-c2cnc(C(O)c3cc(C)cc(C)c3)[nH]2)c1 (centres undefined),0%
16,O=C(CSc1nnc2scc(-c3ccc(F)cc3)n12)NCc1ccco1,5.75%
17,Nc1ccccc1-c1nc2ccncc2[nH]1,-1.55%
18,C#Cc1cc(N2CCN(C(=O)c3ccoc3)CC2)n2nc(-c3cccc(Cl)c3)cc2n1,44.3%
19,COc1ccccc1NC(=O)CN1CCN(S(=O)(=O)c2ccc(Br)cc2)CC1,-9.35%
20,O=C(CC1NCCNC1=O)Nc1cc(Cl)cc(Cl)c1 (centres undefined),20.6%
21,Cc1ccc(S(=O)(=O)N(CCc2ccccc2)c2ccc3c(c2)C2CC3CCN2C(=O)OCc2ccccc2)cc1 (centres undefined),0%
